Measurements: PubChem BioAssay (Tox21)
“And” between values parts separate entries of the source, which are not always exact repeats. Equal values may be shown once. Results filed as inconclusive are left out. Where a call stands in place of a potency, no number is given. Where a structure was tested more than once in an assay, its records may differ in their call. The source made the active and inactive calls. Unless noted, calls come from the whole dose curve; as a rule, active = well fitted curve in the direction sought with a large enough effect in the repeat runs; inconclusive = weak or mixed curves; inactive = no such curve, though single readings can be large; an effect the other way counts as inactive or inconclusive.

Legend:
[1] = qHTS RealTime-Glo MT Cell Viability Assay in HepG2 cells - 32 hour (AID 1224877); note: nearly all actives have a fitted effect of over 55% in size
Outline: (§1)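 Compound treatment began 5 h after plating HepG2 cells (600/well) with NanoLuc luciferase and prosubstrate. Plates stayed at 37 C for 40 h; luminescence was captured at six time points, 0 h through 40 h.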

[2] = A CellTox Green Cytotoxicity Assay to monitor cytotoxicity in HepG2 cells - 24 hour (AID 1224878); note: nearly all actives have a fitted effect of over 45% in size
Outline: (§2)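 Using 1536-well format, dye-containing HepG2 suspension was seeded, allowed 5 h at 37 C/5% CO2, dosed by pintool with compounds, positive and negative controls, and imaged for fluorescence across 40 h.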

[3] = A CellTox Green Cytotoxicity Assay to monitor cytotoxicity in HepG2 cells - 40 hour (AID 1224879); note: nearly all actives have a fitted effect of over 40% in size; note: potency is the fitted concentration of half-maximal effect
Outline: as §2

[4] = qHTS RealTime-Glo MT Cell Viability Assay in HEK293 cells - 0 hour (AID 1224880); note: nearly all actives have a fitted effect of over 45% in size; note: potency is the fitted concentration of half-maximal effect
Outline: (§3)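 Viable HEK293 cells reduce a cell-permeant prosubstrate; the product diffuses out and is consumed by NanoLuc in the medium to give light. Compounds went in after a 5 h incubation and plates were read over the treatment course.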

[5] = A CellTox Green Cytotoxicity Assay to monitor cytotoxicity in HEK293 cells - 32 hour (AID 1224881); note: nearly all actives have a fitted effect of over 40% in size
Outline: (§4)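 Fluorescence intensity, read at 0, 8, 16, 24, 32 and 40 h of compound treatment, reflected dye binding to DNA of dead HEK293 cells; compounds (23 nL, DMSO) were added 5 h after plating cells with reagent.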

[6] = A CellTox Green Cytotoxicity Assay to monitor cytotoxicity in HepG2 cells - 0 hour (AID 1224882); note: nearly all actives have a fitted effect of over 35% in size
Outline: as §2

[7] = A CellTox Green Cytotoxicity Assay to monitor cytotoxicity in HepG2 cells - 32 hour (AID 1224883); note: nearly all actives have a fitted effect of over 50% in size
Outline: as §2

[8] = A CellTox Green Cytotoxicity Assay to monitor cytotoxicity in HEK293 cells - 8 hour (AID 1224884); note: nearly all actives have a fitted effect of over 35% in size
Outline: as §4

[9] = qHTS RealTime-Glo MT Cell Viability Assay in HepG2 cells - 16 hour (AID 1224885); note: nearly all actives have a fitted effect of over 50% in size
Outline: as §1

[10] = qHTS RealTime-Glo MT Cell Viability Assay in HEK293 cells - 24 hour (AID 1224886); note: top concentration of the series differs between compounds; nearly all actives have a fitted effect of over 50% in size
Outline: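 Quantitative high-throughput screen of the Tox21 10K library in HEK293: cells and RealTime-Glo reagents plated together, compound added at 5 h, luminescence monitored through 40 h at 37 C.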

[11] = qHTS RealTime-Glo MT Cell Viability Assay in HEK293 cells - 8 hour (AID 1224887); note: top concentration of the series differs between compounds; nearly all actives have a fitted effect of over 50% in size
Outline: as §3

[12] = A CellTox Green Cytotoxicity Assay to monitor cytotoxicity in HEK293 cells - 16 hour (AID 1224888); note: nearly all actives have a fitted effect of over 35% in size
Outline: as §4

[13] = qHTS RealTime-Glo MT Cell Viability Assay in HepG2 cells - 0 hour (AID 1224889); note: nearly all actives have a fitted effect of over 50% in size; note: potency is the fitted concentration of half-maximal effect
Outline: as §1

[14] = A CellTox Green Cytotoxicity Assay to monitor cytotoxicity in HepG2 cells - 8 hour (AID 1224890); note: nearly all actives have a fitted effect of over 45% in size
Outline: as §2

[15] = qHTS assay to identify small molecule antagonists of the estrogen receptor alpha (ER-alpha) signaling pathway using the BG1 cell line in the presence of 0.1 nM 17-beta-estradiol - cell viability counter screen (AID 1259241); note: nearly all actives have a fitted effect of over 40% in size
Outline: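 Estradiol-stimulated (0.1 nM) VM7Luc4E2 cells exposed to compounds 22 hr; viability measured by fluorescence of cleaved CellTiter-Fluor substrate after 30 min.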

[16] = qHTS assay to identify small molecule antagonists of the androgen receptor (AR) signaling pathway using the MDA cell line in the presence of 0.5 nM R1881 - cell viability counter screen (AID 1259242); note: nearly all actives have a fitted effect of over 45% in size
Outline: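 Viability of MDA-kb2 cells was multiplexed with the luciferase AR readout; after 16 hr with compounds and R1881 at 0.5 nM final, CellTiter-Fluor fluorescence was recorded.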

[17] = target: Estrogen receptor (Homo sapiens) (UniProt P03372); assay: qHTS assay to identify small molecule antagonists of the estrogen receptor alpha (ER-alpha) signaling pathway using the BG1 cell line in the presence of 0.1 nM 17-beta-estradiol (AID 1259244); note: nearly all actives have a fitted effect of over 50% in size
Estrogen receptor (Homo sapiens), sequence (P03372 whole entry, looked up): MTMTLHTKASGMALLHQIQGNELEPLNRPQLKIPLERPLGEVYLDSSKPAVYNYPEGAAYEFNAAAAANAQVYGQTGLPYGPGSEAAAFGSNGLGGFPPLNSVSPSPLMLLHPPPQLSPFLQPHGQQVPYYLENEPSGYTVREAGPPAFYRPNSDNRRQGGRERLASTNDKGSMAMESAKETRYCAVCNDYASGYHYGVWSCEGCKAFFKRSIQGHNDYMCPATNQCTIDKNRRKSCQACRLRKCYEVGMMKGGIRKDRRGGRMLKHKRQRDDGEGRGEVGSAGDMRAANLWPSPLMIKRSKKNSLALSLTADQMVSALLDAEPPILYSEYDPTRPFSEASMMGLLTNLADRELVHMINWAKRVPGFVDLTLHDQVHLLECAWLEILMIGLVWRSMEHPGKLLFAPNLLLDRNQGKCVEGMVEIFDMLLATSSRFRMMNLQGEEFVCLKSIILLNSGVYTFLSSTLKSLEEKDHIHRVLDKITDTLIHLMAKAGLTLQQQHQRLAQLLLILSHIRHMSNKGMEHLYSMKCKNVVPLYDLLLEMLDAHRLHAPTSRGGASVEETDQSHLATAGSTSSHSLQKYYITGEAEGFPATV
Outline: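 Estradiol at 0.1 nM (final) stimulates the endogenous ER-alpha of VM7Luc4E2 cells carrying an ERE-driven luciferase; compounds are co-incubated 22 h at 37C and luciferase output quantified by luminescence.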

[18] = qHTS assay to identify small molecule phospholipidosis (PLD) inducers (AID 1259344; active = well fitted curve in the direction sought with a large enough effect; an effect the other way counts as inactive or inconclusive)
Outline: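 Fluorescent phospholipid staining (LipidTOX Red) measured by automated microscopy in fixed HepG2 cells after 24 h treatment; nuclei counterstained with Hoechst 33342; amiodarone as reference inducer.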

[19] = target: Androgen receptor (Homo sapiens) (UniProt P10275); assay: qHTS assay to identify small molecule antagonists of the androgen receptor (AR) signaling pathway using the MDA cell line in the presence of 0.5 nM R1881 (AID 1259243); note: nearly all actives have a fitted effect of over 50% in size
Androgen receptor (Homo sapiens), sequence (P10275 whole entry, looked up): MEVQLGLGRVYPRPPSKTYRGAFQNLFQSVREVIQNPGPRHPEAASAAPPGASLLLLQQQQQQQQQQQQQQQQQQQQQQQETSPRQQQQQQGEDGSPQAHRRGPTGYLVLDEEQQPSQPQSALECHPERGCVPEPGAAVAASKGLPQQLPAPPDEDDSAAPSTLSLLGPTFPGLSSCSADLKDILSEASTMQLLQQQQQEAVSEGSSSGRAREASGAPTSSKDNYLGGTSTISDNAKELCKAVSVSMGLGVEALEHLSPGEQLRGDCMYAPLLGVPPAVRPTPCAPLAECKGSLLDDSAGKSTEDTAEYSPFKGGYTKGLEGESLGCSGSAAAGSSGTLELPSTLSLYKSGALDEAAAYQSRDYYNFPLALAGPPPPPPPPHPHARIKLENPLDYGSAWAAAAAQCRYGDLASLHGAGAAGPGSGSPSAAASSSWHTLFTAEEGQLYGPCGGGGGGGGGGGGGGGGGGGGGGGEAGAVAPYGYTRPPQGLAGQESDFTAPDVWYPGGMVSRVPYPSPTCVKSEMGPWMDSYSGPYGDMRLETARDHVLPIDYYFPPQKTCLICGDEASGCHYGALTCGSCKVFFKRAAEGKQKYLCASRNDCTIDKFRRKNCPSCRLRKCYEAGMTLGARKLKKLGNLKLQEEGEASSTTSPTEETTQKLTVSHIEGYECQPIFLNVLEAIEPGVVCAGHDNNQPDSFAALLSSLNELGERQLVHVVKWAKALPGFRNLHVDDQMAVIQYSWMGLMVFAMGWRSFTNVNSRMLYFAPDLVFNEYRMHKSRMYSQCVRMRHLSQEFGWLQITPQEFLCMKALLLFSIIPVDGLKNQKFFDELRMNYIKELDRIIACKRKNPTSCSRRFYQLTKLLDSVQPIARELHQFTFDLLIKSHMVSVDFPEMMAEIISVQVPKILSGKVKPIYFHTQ
Outline: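 Reporter cells cultured without CO2 receive test chemicals, then 0.5 nM R1881 final; after 16 hr at 37C, ONE-Glo is added and light output recorded.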

[20] = qHTS assay to identify small molecule HDAC inhibitors (AID 1259364)
Outline: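 Read-out: luminescence of HDAC-Glo I/II reagent, 30 min RT, reflecting class I/II deacetylase activity in whole HCT-116 cells pre-exposed 2 h to DMSO-dissolved compounds.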

Structure (SMILES)	outcome [1]	Potency [2]	Potency [3]	Potency [4]	Potency [5]	outcome [6]	Potency [7]	outcome [8]	outcome [9]	Potency [10]	Potency [11]	outcome [12]	Potency [13]	Potency [14]	Potency [15]	outcome [16]	Potency [17]	outcome [18]	Potency [19]	Potency [20]
CCC(O)OCCCOC (stereo not given)	inactive	inactive	inactive	inactive	inactive	inactive	inactive	inactive	inactive	inactive	inactive	inactive	inactive	inactive	inactive	inactive				
CC(=O)Nc1cccc(O)c1	inactive	inactive	inactive	inactive	inactive	inactive	inactive	inactive	inactive	inactive	inactive	inactive	inactive	inactive	inactive	inactive	inactive	inactive		
CC(O)COCC(C)O (stereo not given)	inactive	inactive	inactive	inactive	inactive	inactive	inactive	inactive	inactive	inactive	inactive	inactive	inactive	inactive	inactive	inactive	inactive			
CC1CCC(C(C)C)C(O)C1 (stereo not given)	inactive	inactive	inactive	inactive	inactive	inactive	inactive	inactive	inactive	inactive	inactive	inactive	inactive	inactive	inactive	inactive			inactive	inactive
O=[N+]([O-])c1ccc(/C=C/c2ccc([N+](=O)[O-])cc2S(=O)(=O)O)c(S(=O)(=O)O)c1	inactive	inactive	inactive	inactive	inactive	inactive	inactive	inactive	inactive	inactive	inactive	inactive	inactive	inactive	inactive	inactive	inactive			
CC(=O)CC(=O)Nc1ccccc1C	inactive	inactive	inactive	inactive	inactive	inactive	inactive	inactive	inactive	inactive	inactive	inactive	inactive	inactive	inactive	inactive	inactive			
OCCOCCOCCO	inactive	inactive	inactive	inactive	inactive	inactive	inactive	inactive	inactive	inactive	inactive	inactive	inactive	inactive	inactive	inactive	inactive	inactive	inactive	inactive
C[C@H]1C[C@@H]2[C@H]([C@@H](O)C[C@@]3(C)[C@H]2CC[C@]3(O)C(=O)CO)[C@@]2(C)C=CC(=O)C=C12	inactive	inactive	inactive	7.76 µM (active) and 8.49 µM (active)	inactive	inactive	inactive	inactive	inactive	inactive	inactive	inactive	871 nM (active) and 1.9 µM (active)	inactive	inactive	inactive		inactive	inactive	inactive
C=C(C)C(=O)OCCOCCOCCOC(=O)C(=C)C	inactive	inactive	inactive	inactive	inactive	inactive	inactive	inactive	inactive	inactive	inactive	inactive	inactive	inactive	inactive	inactive				
CCCCCCCCCCCCCCO	inactive	inactive	inactive	inactive	inactive	inactive	inactive	inactive	inactive	inactive	inactive	inactive	inactive	inactive	inactive	inactive	inactive			
Cc1occc(=O)c1O	inactive	inactive	inactive	inactive	inactive	inactive	inactive	inactive	inactive	inactive	inactive	inactive	inactive	inactive	inactive	inactive				
O=C(O)c1ccc(C(=O)O)cc1	inactive	inactive	inactive and 15.5 µM (active)	inactive	inactive	inactive	inactive	inactive	inactive	inactive	inactive	inactive	inactive	inactive	inactive	inactive				
CCCCCCCCCC	inactive	inactive	inactive	inactive	inactive	inactive	inactive	inactive	inactive	inactive	inactive	inactive	inactive	inactive	inactive	inactive	inactive			
CCCCCOC(C)=O	inactive	inactive	inactive	inactive	inactive	inactive	inactive	inactive	inactive	inactive	inactive	inactive	inactive	inactive	inactive	inactive	inactive			
O=C(CC(C(=O)OC1CCCCC1)S(=O)(=O)O)OC1CCCCC1 (stereo not given)	inactive	inactive	inactive	inactive	inactive	inactive	inactive	inactive	inactive	inactive	inactive	inactive	inactive	inactive	inactive	inactive				
CCCCCCOCCO	inactive	inactive	inactive	inactive	inactive	inactive	inactive	inactive	inactive	inactive	inactive	inactive	inactive	inactive	inactive	inactive	inactive			
CCCCOC(=O)COc1ccc(Cl)cc1Cl	inactive	inactive	inactive	inactive	inactive	inactive	inactive	inactive	inactive	inactive	inactive	inactive	inactive	inactive	inactive	inactive				
